Among the data in PubChem BioAssay AID430 (Sanford-Burnham Center for Chemical Genomics, 2006) are cytotoxicity values, retold here.

Among all 63,000 compounds or so, about 1,100 (1.7%) were called active. No stated cut-off is given here; in the data, active means cytotoxicity above about 50%; inactive means the rest. Only a selection was taken, and actives are over-represented in it overall. Measured potencies and affinities stand elsewhere.

The assay is described as follows: HPDE-C7 pancreatic duct cell viability loss – fluorescence, HTS (AID 430).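 Further: cells exposed to compound for 48 hours before viability readout; 0% = vehicle and 100% = reference cytotoxic drug.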 The settings on record: HPDE-C7 pancreatic duct cells viability, at 10 µM, hits give high values.
Take `CCc1c(C)nc2ncnn2c1N1CCC(C(=O)Nc2cccc(C(C)=O)c2)CC1`: the cytotoxicity was -7.9% (inactive).

Regarding `COc1ccc(-c2nsc3c(N4CCN(S(=O)(=O)c5ccccc5)CC4)ncnc23)cc1`, the cytotoxicity was 55.2% (active).

On to `O=C(Nc1ccccc1C(=O)N1CCCC1)C1CCN(c2ncccn2)CC1`, for which the cytotoxicity is -9.4% (inactive).

For the molecule `Cc1ccc(CC2SC(=O)NC2=O)cc1Cl` (configuration not stated), the cytotoxicity is -2.2% (inactive).

As to `O=c1c(-c2ccccc2)coc2c(CN3CCCC3)c(O)ccc12`, the cytotoxicity was 5.3% (inactive).

Consider `Clc1ccccc1CSc1ncccn1`, for which the cytotoxicity is -5.2% (inactive).

As for `CCSc1nc2c(c(=O)[nH]1)C(c1cccnc1)C(C(=O)OC)=C(C)N2` (configuration not stated), the cytotoxicity was -19% (inactive).

With `COc1ccc(-c2nc(CS(=O)CC(=O)NCc3ccco3)c(C)o2)cc1OC` (configuration not stated), the cytotoxicity was 2.9% (inactive).

As to `COc1ccc(-c2oc3ncn4nc(Cc5ccccc5)nc4c3c2-c2ccc(OC)cc2)cc1`, the cytotoxicity was 62.3% (active).

Consider `C=CCSC1=N/C(=C\C=C\c2ccco2)C(=O)S1`, for which the cytotoxicity was 45.9% (inactive).

Turning to `COC(=O)c1ccccc1NC(=O)CSc1nnc(-c2cccc(NC(C)=O)c2)n1C`, the cytotoxicity is 6.2% (inactive).

Take `CC(C)c1[nH]nc2c1C(c1cccnc1)C(C#N)=C(N)O2` (configuration not stated): the cytotoxicity was -15.1% (inactive).

With `Cc1cccc(-n2ncc3c(NCc4ccco4)ncnc32)c1`, the cytotoxicity was 64.1% (active).

As for `Cc1nc2sc(C(c3ccccc3)N3CCC(O)CC3)c(O)n2n1` (configuration not stated), the cytotoxicity is 7.2% (inactive).

As for `Cn1c(O)c(C=NC(CC(N)=O)C(=O)O)c(=O)n(C)c1=O` (configuration not stated), the cytotoxicity was -3.1% (inactive).

`O=C(Cc1nc2ccccc2[nH]1)NCc1ccco1`: the cytotoxicity was -7.1% (inactive).

With `CCCN(C(=O)CSc1nnc(-c2ccoc2C)n1N)C1CCS(=O)(=O)C1` (configuration not stated), the cytotoxicity is 6.4% (inactive).

Turning to `CC/C(=N\O)c1ccc(OC)c(OC)c1`, the cytotoxicity was -4.4% (inactive).

In the case of `CC(C)OCCCNc1ncnc2c1cnn2-c1ccccc1`, the cytotoxicity was 26.6% (inactive).

For the molecule `N=c1n(CCN2CCCCC2)c2ccccc2n1CC(O)c1cccc(Br)c1` (configuration not stated), the cytotoxicity is 44.6% (inactive).

`Cc1nc(Sc2nnnn2C)c2c3c(sc2n1)CCC3`: the cytotoxicity is 76.2% (active).

Take `CCN(CC(=O)Nc1ccccc1C(=O)OC)S(=O)(=O)c1ccc(OC)cc1`: the cytotoxicity was 1.1% (inactive).

Regarding `COc1ccc(N2CCN(c3nc4c(c(=O)[nH]c(=O)n4C)n3CCCc3ccccc3)CC2)cc1`, the cytotoxicity is -7.6% (inactive).

For `CC(=O)C1=C(O)C(=O)N(Cc2cccnc2)C1c1ccc(Cl)cc1Cl` (configuration not stated), the cytotoxicity was -17.4% (inactive).

As to `CS(=O)(=O)N1CCc2cc(S(=O)(=O)N3CCN(Cc4ccc5c(c4)OCO5)CC3)ccc21`, the cytotoxicity was 6.1% (inactive).

Take `C=CCn1c(SCc2csc(C)n2)nc2scc(-c3ccc(C)o3)c2c1=O`: the cytotoxicity was 86.5% (active).

In the case of `COc1ccccc1CC(NC(C)=O)C(=O)NC1CCN(c2nnnn2-c2ccccc2)CC1` (configuration not stated), the cytotoxicity is -2.9% (inactive).

Turning to `COc1ccc(C2=CC(c3c(C)nn(-c4ccccc4)c3Cl)n3nnnc3N2)cc1OC` (configuration not stated), the cytotoxicity is 72.4% (active).

As to `Oc1ccc(Br)cc1-c1cc(-c2ccccc2F)[nH]n1`, the cytotoxicity was 12.4% (inactive).

With `Cc1nc(SCc2c(F)cccc2Cl)c2c(=O)n(C)c(=O)n(C)c2n1`, the cytotoxicity is -26.2% (inactive).

Consider `COC(=O)CS(=O)(=O)c1nnc([C@H](Cc2ccccc2)NC(=O)OC(C)(C)C)o1`, for which the cytotoxicity is -7.1% (inactive).

For the molecule `COc1ccc(-c2nnc(NC(=O)c3ccc(S(=O)(=O)N4COCC4(C)C)cc3)o2)cc1`, the cytotoxicity is 28.7% (inactive).

For `CSc1nc(SCC(=O)NCc2ccco2)c2c3c(sc2n1)COC(C)(C)C3`, the cytotoxicity was 51% (active).

For the molecule `N#Cc1ccc(NC(=O)Nc2ccc(Cl)cc2)cc1`, the cytotoxicity was 57.7% (active).

For `C1=C(CCNc2ncnc3nc[nH]c23)CCCC1`, the cytotoxicity is 0% (inactive).

Regarding `CCCCOc1ccc(S(=O)(=O)Nc2cccnc2)cc1`, the cytotoxicity was -5.2% (inactive).

`Cn1c(NCCCO)nc2c(c1=O)C1(CCCCC1)Cc1ccccc1-2`: the cytotoxicity was 53.9% (active).

In the case of `O=S(=O)(c1ccc2c(c1)nc1n2CCC1)N1CCOCC1`, the cytotoxicity is 30.9% (inactive).

Consider `CSCCOC(=O)c1[nH]c2c(c1C)C(=O)CC(c1ccco1)C2` (configuration not stated), for which the cytotoxicity is 64.9% (active).

For `COc1ccc(-n2c(Cc3cccn3C)nnc2SCC(=O)NC2CCCCC2)cc1`, the cytotoxicity was -11.2% (inactive).

As for `COC(=O)c1ccc(Oc2nc(C)cc(Oc3ccccc3)n2)cc1`, the cytotoxicity was -4.8% (inactive).

As for `COc1ccc2cc(CN(Cc3ccco3)C(c3nnnn3C3CCCCC3)C(C)C)c(=O)[nH]c2c1` (configuration not stated), the cytotoxicity is -35.5% (inactive).

For the molecule `CCOC(=O)CSC1=C(C#N)C(c2ccc(F)cc2)C(C(C)=O)=C(C)N1` (configuration not stated), the cytotoxicity was 0.3% (inactive).

On to `Cc1noc(C(=O)Nc2ccc3c(c2)OCO3)c1Cl`, for which the cytotoxicity was 19.1% (inactive).

`CCOc1cc2[nH]c(=S)n(CC3CCCN3CC)c(=O)c2cc1OCC` (configuration not stated): the cytotoxicity was 4.2% (inactive).

For `CCc1ccc2[nH]c(=O)c(C(c3nnnn3CCOC)N3CCN(c4ccccc4F)CC3)cc2c1` (configuration not stated), the cytotoxicity is -22% (inactive).

On to `COc1cccc(-c2nnc(NC(=O)c3ccc(S(=O)(=O)N4CC(C)OC(C)C4)cc3)o2)c1` (configuration not stated), for which the cytotoxicity was -5.9% (inactive).

As to `COc1cc2nc(-c3cccs3)oc(=O)c2cc1OC`, the cytotoxicity is 16.9% (inactive).

As to `CCCCOC(=O)c1ccc(NC(C)=O)cc1`, the cytotoxicity was -11.4% (inactive).

With `COc1ccc(-c2noc(CCC(=O)N3CCN(c4cc(C)ccc4C)CC3)n2)cc1`, the cytotoxicity was 11.6% (inactive).

In the case of `CC(C)NC(=O)c1cnc(N2CCN(c3ccccn3)CC2)c2ccccc12`, the cytotoxicity is -9.4% (inactive).

As to `O=S(=O)(c1ccc(Oc2ccc(S(=O)(=O)N3CCOCC3)cc2)cc1)N1CCOCC1`, the cytotoxicity is -11.9% (inactive).

`Clc1ccc(OCc2nc(-c3ccccn3)n[nH]2)cc1`: the cytotoxicity was 42.3% (inactive).

In the case of `N#Cc1nc(Cc2ccccc2)oc1NCc1cccnc1`, the cytotoxicity is -12.4% (inactive).

For `COc1ccc(OC)c(S(=O)(=O)Nc2cc(OC)c(Cl)cc2OC)c1`, the cytotoxicity is 5.6% (inactive).

In the case of `O=S(=O)(Nc1nc2ccccc2nc1NCCO)c1cccc(Cl)c1`, the cytotoxicity is 12.5% (inactive).

As for `COCCOC(=O)C1=C(C)NC(=O)NC1c1ccc(OC(=O)c2ccco2)c(OC)c1` (configuration not stated), the cytotoxicity is -1.8% (inactive).

Consider `COC(=O)CSC1=C(C#N)C(c2ccc(F)cc2)CC(=O)N1` (configuration not stated), for which the cytotoxicity is 10.1% (inactive).

As for `CCc1cc(C(=O)Cc2ccc(F)cc2)c(O)cc1O`, the cytotoxicity was 54.4% (active).

In the case of `CC1=C(C(=O)Nc2ccccc2)C(c2ccco2)C(C#N)=C(SCC(=O)OC(C)C)N1` (configuration not stated), the cytotoxicity is 42.1% (inactive).

In the case of `O=S(=O)(NCCc1csc(-c2ccccc2)n1)c1ccc2c(c1)OCCO2`, the cytotoxicity is 6.2% (inactive).

In the case of `CSc1cccc(NC(=O)CSc2nc3ccccc3o2)c1`, the cytotoxicity is -17.5% (inactive).
